# L major viab: reduces viability of Leishmania major promastigotes; AID 1063; inhibition, % at 10 µM; actives 9% (n = 200,000); resazurin fluorescence viability; in the data active means inhibition above about 50%;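 further: promastigotes grown with compound for 44 hours at 28 °C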
# INS promoter inh: TRM-6 insulin promoter activity inhibition; AID 1273; actives 0.9% (n = 130,000); TRM-6 cells (human fetal islet line), insulin promoter-eGFP reporter, imaging; reporter expression induced with tamoxifen; inhibition, % at 2 µM;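 active means inhibition above the mean plus 3 SD, with well images judged a real hit on visual review, cut at about 60% in these data, passing the limit was not always enough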
# Ins promoter up: MIN6 insulin promoter up-regulation. MIN6 insulin promoter-GFP reporter, high-content imaging; stronger effect = higher value. z-score at 5 µM. actives 0.3% (n = 190,000). AID 1625;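 active means z-score above 3 at 5 µM with at least 500 cells counted in the well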
# KCC2 mod: modulators of human KCC2 chloride dependent transport; Q9H2X9; KCC2 cells, thallium flux FluoZin-2 fluorescence; B-score of Tl+ flux slope (higher = more flux/activation; lower = inhibition) at 10 µM; actives 2.2% (n = 190,000);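 active means thallium flux slope and its plate-corrected score both differing from the plate sample mean at a set confidence after two filtering rounds, in either direction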;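 further: slope of fluorescence scaled to starting intensity during 10 to 20 s after thallium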
# Target sequence (Q9H2X9 whole entry, looked up): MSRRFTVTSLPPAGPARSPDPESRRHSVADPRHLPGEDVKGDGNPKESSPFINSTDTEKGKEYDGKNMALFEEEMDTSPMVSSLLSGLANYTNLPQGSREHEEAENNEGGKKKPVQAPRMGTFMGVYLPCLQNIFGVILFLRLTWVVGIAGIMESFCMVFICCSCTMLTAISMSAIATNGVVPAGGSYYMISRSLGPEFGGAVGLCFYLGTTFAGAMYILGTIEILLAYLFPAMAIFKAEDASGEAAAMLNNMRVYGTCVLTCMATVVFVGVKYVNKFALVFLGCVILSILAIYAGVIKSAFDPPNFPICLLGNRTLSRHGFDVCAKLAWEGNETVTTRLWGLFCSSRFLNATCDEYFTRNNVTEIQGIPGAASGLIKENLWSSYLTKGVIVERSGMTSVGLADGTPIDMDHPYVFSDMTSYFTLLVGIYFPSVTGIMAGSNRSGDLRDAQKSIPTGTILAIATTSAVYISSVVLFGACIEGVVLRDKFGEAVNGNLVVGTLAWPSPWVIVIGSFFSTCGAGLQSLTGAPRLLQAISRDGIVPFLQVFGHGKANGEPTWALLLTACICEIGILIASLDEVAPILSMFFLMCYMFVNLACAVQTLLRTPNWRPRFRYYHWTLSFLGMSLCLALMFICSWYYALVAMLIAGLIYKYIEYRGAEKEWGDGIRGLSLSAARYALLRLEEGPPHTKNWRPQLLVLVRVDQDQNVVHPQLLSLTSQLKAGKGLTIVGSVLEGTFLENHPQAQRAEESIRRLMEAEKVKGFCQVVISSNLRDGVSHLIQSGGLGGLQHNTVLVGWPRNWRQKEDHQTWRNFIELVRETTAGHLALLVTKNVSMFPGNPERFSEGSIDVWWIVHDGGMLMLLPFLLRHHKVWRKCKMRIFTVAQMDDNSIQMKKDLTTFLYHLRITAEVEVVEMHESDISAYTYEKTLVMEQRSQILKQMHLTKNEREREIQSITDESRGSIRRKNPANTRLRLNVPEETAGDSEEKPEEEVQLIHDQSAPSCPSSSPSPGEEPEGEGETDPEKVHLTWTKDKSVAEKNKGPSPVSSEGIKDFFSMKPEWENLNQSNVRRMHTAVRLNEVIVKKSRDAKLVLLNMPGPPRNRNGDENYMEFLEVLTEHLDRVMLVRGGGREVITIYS
# WT yeast gro inh: growth inhibition of WT yeast, mitochondrial fusion screen; mitochondrial fusion phenotypic screen, WT strain; actives 2.1% (n = 190,000); inhibition, % at 10 µM; in the data active means inhibition above about 58%; tested in S. cerevisiae
# ROMK primary: modulates human ROMK potassium channel activity | P48048 | Tet-inducible ROMK, thallium flux fluorescence; actives lie on both sides | B-score at 10 µM | actives 2% (n = 130,000) | AID 1918;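 active means signal ratio slope over the read window, or its plate-corrected B-score, at least 3 SD from the plate mean, either direction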;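 further: B-score of the F/F0 ratio slope over 7 to 12 s after thallium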
# An asterisk follows results filed as active; ? = inconclusive; . = no result shown. Sampled rows, rich in hits. Any-hit rate of the full collection: about 12%.
SMILES,L major viab,INS promoter inh,Ins promoter up,KCC2 mod,WT yeast gro inh,ROMK primary
COc1cccc2sc(Nc3nc(-c4ccccn4)cs3)nc12,100*,-80,?,.,63*,0.47
COc1ccc(NC(=O)c2c3c(nc4ccccc24)CCN(Cc2ccccc2)C3)c(OC)c1,2,-50,-0.59,-0.046,2,-0.15
O=C(Cc1ccccc1)NNc1ccc2ccccc2c1,96*,.,-0.47,-0.72,52,-0.078
COc1cccc(C(=O)NCc2ccccc2OC)c1,-5,0,1.7,0.86,-13,.
OCCN1CCN(CCOc2cccc(Cl)c2)CC1,90*,.,-0.11,.,42,2.2
O=c1c2c3c(sc2nc2n1CCC2)CCC3,0,-75,0.44,0.31,61*,0.051
CC(C)CNc1oc(-c2ccccc2Cl)nc1C#N,5,.,-0.3,-0.33,12,-0.6
COCCNC(=S)NC1CC2CCC(C1)N2Cc1ccccc1 (stereo not drawn),15,.,1.9,0.15,1,-1.4
CCCc1nn(CCc2ccccn2)c(N)c1CC,-6,69*,.,-0.39,8,0.017
Cc1ccc(-c2cc3ccccc3nc2N2CCOCC2)cc1,15,.,-0.44,0.5,59*,-0.053
CC(C)(C)n1nnnc1C(c1ccc(C(F)(F)F)cc1)N(Cc1ccccc1)Cc1ccco1 (stereo not drawn),22,9,-0.8,0.082,-2,.
COc1ccc(N(Cc2ccco2)C(=O)c2ccccc2F)cc1OC,59*,.,0.75,0.72,-3,-0.14
CCOC(=O)CC(=O)CSc1n[nH]c(=O)[nH]c1=O,.,.,-0.12,0.46,.,.
COCCCNC(=O)c1ccc(-c2csc(C)n2)cc1,4,-7,.,0.11,-11,.
CCN(CC)CCOC(=O)C1(c2ccccc2)CCOCC1,73*,.,-0.36,-1,-9,0.63
O=C1Nc2ccc(F)cc2C12Nc1ccccc1-c1nnc(SCc3ccccc3Cl)nc1O2 (stereo not drawn),-5,-16,-0.84,.,69*,.
CC(CN1CCCCCC1)C(=O)NN (stereo not drawn),5,.,.,0.95,-15,-0.057
O=C(c1ccc(Cl)c(S(=O)(=O)Nc2ccccc2C(=O)N2CCc3ccccc3C2)c1)N1CCc2ccccc2C1,78*,-7,-0.32,-1.5,33,.
O=C(C1=C(O)C(=O)N(CCOCCO)C1c1cccs1)c1cccs1 (stereo not drawn),-6,.,2.3,0.96,-9,0.39
O=C(CSCCO)Nc1ccc(C23CC4CC(CC(C4)C2)C3)cc1,-4,-50,.,0.25,-11,0.88
CC(C)Nc1nc(NC(C)C)nc(SCCOC(=O)Nc2ccc(Cl)cc2Cl)n1,3,50,-0.31,-0.67,66*,-0.28
N#CC1=C(N)OC2=C(C(=O)CC(c3ccccc3)C2)C1c1ccoc1 (stereo not drawn),-4,43,0.63,-1.3,-9,-1.4
O=C(c1cc(Cl)ccc1[N+](=O)[O-])n1cnc2ccccc21,55*,18,0.48,-0.064,-30,-0.5
O=C(c1ccccc1)[C@@H]1[C@@H](C(=O)c2ccc(F)cc2)[C@@]2(C(=O)Nc3ccccc32)[C@H]2c3ccccc3C=CN12,74*,.,0.32,-0.2,16,.
C/C(=N\NC(=O)c1cc(-c2ccncc2)nc2ccccc12)c1ccc(OC(F)F)cc1,89*,-11,-2.2,-0.78,4,0.051
SMILES,L major viab,INS promoter inh,Ins promoter up,KCC2 mod,WT yeast gro inh,ROMK primary
c1cnc2ccc(C(c3nnnn3C3CCCCC3)N3CCN4CCCC4C3)cc2c1 (stereo not drawn),72*,-32,-0.69,-0.5,0,-1.2
O=C(CC1C(=O)NCCN1Cc1ccccc1C(F)(F)F)NCCc1ccccn1 (stereo not drawn),-5,5,1.2,-0.028,8,0.51
Cc1ccc(-c2nc(CN(C)C(C3CC3)C3CC3)c(C)o2)cc1,2,.,0.99,-0.45,6,-0.49
COC(=O)C1=NN(c2ccc(C)cc2)C2C(=O)N(c3ccccc3OC)C(=O)C12 (stereo not drawn),.,.,0.24,1.9,.,.
COC(CNC(=O)C1CCN(C(=O)c2cc3oc(C)cc3n2Cc2c(F)cccc2Cl)CC1)OC,9,.,.,-2.3,-4,0.44
O=C(NNC(=O)c1ccc(F)cc1)C(=O)N1CCCCC1,95*,-32,1,1.4,-3,0.77
COc1ccc2c(c1)-c1nc(/N=C/c3ccc(O)cc3)sc1CC2,-3,77*,.,-0.2,32,-0.85
COc1ccc(-c2nc(N)nc(C)c2Oc2ccccc2Br)c(O)c1,30,-97,-0.35,-1,83*,.
CCC(C)(C)n1nnnc1C(c1ccc2ncccc2c1)N1CCN2CCCC2C1 (stereo not drawn),70*,6,0.92,0.036,0,.
COc1cc(/C=N/n2cnnc2)ccc1OCC(=O)N1CCOCC1,-3,44,0.56,0.87,-1,-0.43
Cc1cccc(N2C(=O)/C(=C\c3ccc(OC(F)F)cc3)c3ccccc3C2=O)c1,5,.,0.26,-0.82,7,-1.4
COc1ccccc1N1CCN(C(CNS(=O)(=O)c2cc(F)ccc2F)c2cccnc2)CC1 (stereo not drawn),90*,-71,0.24,0.26,-6,0.5
C/C=C/c1ccc(OCCCCN2CCN(CC)CC2)c(OC)c1,86*,.,0.13,0.36,-3,-0.64
O=C(COS(=O)c1ccccc1)Nc1cc(Cl)ccc1N1CCOCC1 (stereo not drawn),44,.,0.34,-0.14,-8,-0.13
Cc1nc2c3ccccc3n(Cc3ccccc3F)c2s1,56*,-17,0.06,-0.28,46,-1.6
CC1CCN(C(=O)CSc2nc3ccccc3c(=O)n2Cc2ccc3c(c2)OCO3)CC1,8,3,0.03,0.59,29,.
Cc1c(NC(=O)c2ccc(N3CCCC3)c([N+](=O)[O-])c2)cccc1-c1nc2ccccc2s1,71*,21,-0.2,.,-10,.
CSc1nc(O)cc(=O)n1-c1ccc(F)cc1,-8,.,0.8,0.84,-5,0.56
COc1cc(CNCCN2CCOCC2)ccc1OCc1ccc(Cl)cc1,94*,-35,.,-0.63,3,-2.4
CC1CCN(CCOCCOc2ccc(Cl)cc2Br)CC1,101*,26,-0.41,.,14,.
Cc1c(Cl)cccc1NC(=O)c1cccc(OC(F)F)c1,99*,-21,1.1,-0.27,-30,0.18
COc1ccc(CNC(=O)Cn2nc(C(F)(F)F)cc2C)cc1,-7,-64,.,0.55,-6,-0.39
CC(C)N(CCc1ccncc1)C(=O)Nc1ccc(Cl)c(Cl)c1,92*,.,0.6,.,17,.

# High-throughput results: PubChem BioAssay, several laboratories
